This note sets out measurements from PubChem BioAssay (NCI).

Among the test systems are NCI-H23 lung; NCI-H226 lung; NCI-H322M lung; HOP-62 NSCLC; NCI-H460 lung; HOP-92 NSCLC; NCI-H522 lung; A549/ATCC NSCLC; 786-0 renal; COLO 205 colon; DU-145 prostate; K-562 leukemia; MALME-3M melanoma; MDA-MB-231 breast; RXF 393 renal; SF-268 CNS; SF-295 CNS; SF-539 CNS; UACC-257 melanoma; M14 melanoma.
Assay in all cases: NCI-60 one-dose screen, 48 h (100 = growth as untreated, 0 = no growth, -100 = all killed)
Holding throughout (details): 10 µM unless noted

The structures appear in SMILES notation. Compounds without any hit were thinned out: in the full panel of roughly 83,000, 20% have a hit.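 Results are percent growth after 48 hours of single-concentration exposure. 100 means growth as in untreated cells, lower positive values show inhibition; negative values down to -100 show cell death.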 Unmarked numbers belong to inactive results. Calls of active or inactive are those of the source. How the source made its calls: active means growth percent below 10; inactive means the rest.

As to `CC1(C)CC[C@]23CC[C@]4(C)[C@H](CC[C@@H]5[C@@]6(C)CCNCC(C)(C)[C@@H]6CC[C@]54C)[C@H]2[C@H]1OC3`, the growth is 95.6% in the experiment with NCI-H23 lung; 96.7% in the experiment on NCI-H226 lung; 99.8% with NCI-H322M lung; 97% in the experiment with HOP-62 NSCLC; 23.7% with NCI-H460 lung; 98.9% with HOP-92 NSCLC. For the same molecule, the growth in the experiment on NCI-H522 lung was 90.1%; in the experiment with A549/ATCC NSCLC it was 79.3%; in the experiment on 786-0 renal, 101%; with COLO 205 colon it was -21% (active); in the experiment with DU-145 prostate it was 98.5%; in the experiment with K-562 leukemia, 16.9%. Moreover, the growth is 104% in the experiment on MALME-3M melanoma; 96.6% in the experiment on MDA-MB-231 breast; 101% in the experiment on RXF 393 renal; 111% with SF-268 CNS; 108% in the experiment with SF-295 CNS; 99.5% with SF-539 CNS. Moreover, in the experiment with UACC-257 melanoma, the growth is 92.5%.
Turning to `CC12OC(CC(O)C1O)n1c3ccccc3c3c4c(c5c6ccccc6n2c5c31)C(=O)N(CCN1CCCC1)C4=O` (stereo not drawn), the growth in the experiment with NCI-H23 lung is 14.3%; in the experiment on NCI-H226 lung, 2.49% (active); in the experiment with NCI-H322M lung, 28.5%; in the experiment on HOP-62 NSCLC, 2.4% (active); in the experiment on NCI-H460 lung, -17.3% (active); in the experiment with HOP-92 NSCLC, 34.1%. For the same molecule, the growth in the experiment with NCI-H522 lung is -0.973% (active); in the experiment with A549/ATCC NSCLC, 1.98% (active); in the experiment with 786-0 renal, 14.5%; in the experiment on COLO 205 colon it was 14.4%; in the experiment on DU-145 prostate, 3.68% (active); in the experiment on K-562 leukemia, 4.59% (active). In addition, the growth in the experiment with MALME-3M melanoma is 13.2%; in the experiment with MDA-MB-231 breast, 56.9%; with RXF 393 renal, 21.1%; with SF-268 CNS, 29%; in the experiment with SF-295 CNS it was 2.23% (active); with SF-539 CNS, 22.8%. The growth in the experiment with UACC-257 melanoma was 24.5%.
On to `O=C(/C=C/C12c3ccccc3C(c3ccccc31)C1C(=O)NC(=O)C12)c1ccc(I)cc1` (stereo not drawn), for which the growth in the experiment with NCI-H23 lung was 59.3%; in the experiment with NCI-H226 lung it was 88.8%; with NCI-H322M lung, 65.1%; in the experiment on HOP-62 NSCLC, 69.3%; in the experiment with NCI-H460 lung, 44.8%; with HOP-92 NSCLC, 63.7%. For the same molecule, the growth was 55% in the experiment with NCI-H522 lung; 71.9% in the experiment on A549/ATCC NSCLC; 64.6% with 786-0 renal; 78.8% with COLO 205 colon; 43.2% in the experiment on DU-145 prostate; 24.8% with K-562 leukemia. The growth in the experiment with MALME-3M melanoma was 86.1%; with MDA-MB-231 breast it was 64%; in the experiment on RXF 393 renal, 46%; in the experiment with SF-268 CNS it was 49.8%; in the experiment with SF-295 CNS, 78.5%; in the experiment with SF-539 CNS, 83.3%. The growth with UACC-257 melanoma was 60.5%.
As for `COC(=O)c1c2c(c[n+]([O-])c1C)C(=O)C=C(NCc1ccccc1)C2=O`, the growth is -39.1% (active) with NCI-H23 lung; -90.8% (active) in the experiment on NCI-H226 lung; -100% (active) with NCI-H322M lung; -95.3% (active) in the experiment with HOP-62 NSCLC; -79.8% (active) in the experiment with NCI-H460 lung; -74.5% (active) in the experiment with HOP-92 NSCLC. In addition, the growth with NCI-H522 lung was -57.9% (active); with A549/ATCC NSCLC, -64.2% (active); with 786-0 renal, -69% (active); in the experiment with COLO 205 colon it was -73.7% (active); with DU-145 prostate, -94.7% (active); with K-562 leukemia, -29% (active). Besides, the growth in the experiment on MALME-3M melanoma was -100% (active); in the experiment on MDA-MB-231 breast, -17.7% (active); with RXF 393 renal it was -94.1% (active); in the experiment on SF-268 CNS, -51.6% (active); in the experiment on SF-295 CNS it was -93.7% (active); in the experiment with SF-539 CNS, -99% (active). In addition, in the experiment on UACC-257 melanoma, the growth was -92.2% (active).
Consider `N#Cc1ccccc1-c1ccc(CN2C(=O)S/C(=C\c3ccc(Br)cc3)C2=O)cc1`, for which the growth in the experiment on NCI-H23 lung is 96.6%; in the experiment on NCI-H226 lung, 86.9%; with NCI-H322M lung, 101%; in the experiment with HOP-62 NSCLC, 94.8%; in the experiment on NCI-H460 lung, 106%; in the experiment on HOP-92 NSCLC, 94.6%. The growth is 94.8% with NCI-H522 lung; 97.3% with A549/ATCC NSCLC; 99.3% in the experiment with 786-0 renal; 111% in the experiment on COLO 205 colon; 105% in the experiment on DU-145 prostate; 93.8% in the experiment with K-562 leukemia. Besides, the growth was 96.8% in the experiment with MALME-3M melanoma; 95.9% with MDA-MB-231 breast; 104% in the experiment on RXF 393 renal; 99.4% in the experiment with SF-268 CNS; 93.1% with SF-295 CNS; 99.7% with SF-539 CNS. In addition, the growth with UACC-257 melanoma is 92.3%.
`O=C(NCc1ccc(Cn2c(=O)sn(-c3ccccc3)c2=O)cc1)OCc1ccc2cccc(O)c2n1`: the growth in the experiment on NCI-H23 lung is -67.4% (active); with NCI-H226 lung, 35.6%; with NCI-H322M lung, 67.4%; with HOP-62 NSCLC, -58.2% (active); in the experiment on NCI-H460 lung it was 27.2%; with HOP-92 NSCLC, -65.3% (active). The growth was -53.5% (active) in the experiment on NCI-H522 lung; -27.3% (active) with A549/ATCC NSCLC; -87.7% (active) with 786-0 renal; -57.4% (active) in the experiment on COLO 205 colon; -91.7% (active) with DU-145 prostate; -9.02% (active) in the experiment with K-562 leukemia. Moreover, the growth was -68.7% (active) with MALME-3M melanoma; -45.7% (active) in the experiment on MDA-MB-231 breast; -94.3% (active) in the experiment on RXF 393 renal; -46.2% (active) in the experiment on SF-268 CNS; 50.2% with SF-295 CNS; -91.7% (active) with SF-539 CNS. Moreover, in the experiment on UACC-257 melanoma, the growth is -25% (active).
As for `O=S(=O)(Nc1cc(F)cc(F)c1)c1ccc(-c2cnc(C3CC3)o2)cc1`, the growth with NCI-H23 lung is 63.7%; in the experiment on NCI-H226 lung, 48.2%; in the experiment with NCI-H322M lung, 63.2%; in the experiment on HOP-62 NSCLC, 40.9%; with NCI-H460 lung it was 25.3%; in the experiment on HOP-92 NSCLC, 42.5%. Further, the growth with NCI-H522 lung was 7.85% (active); in the experiment on A549/ATCC NSCLC, 46.7%; with 786-0 renal, 35.5%; with COLO 205 colon, 40.1%; in the experiment with DU-145 prostate, 70.4%; with K-562 leukemia, 9.67% (active). Further, the growth was 50.1% with MALME-3M melanoma; 58.2% in the experiment with MDA-MB-231 breast; 46.6% with RXF 393 renal; 56.7% with SF-268 CNS; 20.9% with SF-295 CNS; 29.2% in the experiment on SF-539 CNS. The growth in the experiment on UACC-257 melanoma is 62.7%.
Regarding `O=C1C=CC2(O)OC/C(=C\c3ccccc3)C(O)=C2C1=O` (stereo not drawn), the growth is 36.1% in the experiment on NCI-H23 lung; 81% in the experiment with NCI-H226 lung; 72.2% in the experiment with NCI-H322M lung; 5.5% (active) with HOP-62 NSCLC; 29.1% in the experiment on NCI-H460 lung; -3.3% (active) with HOP-92 NSCLC. Also, the growth in the experiment on NCI-H522 lung was -73.1% (active); in the experiment on A549/ATCC NSCLC, 42.2%; in the experiment with 786-0 renal, -41.3% (active); in the experiment with COLO 205 colon, 36.2%; in the experiment with DU-145 prostate, 24.2%; with K-562 leukemia it was 5.02% (active). In addition, the growth in the experiment on MALME-3M melanoma was -37.8% (active); in the experiment on MDA-MB-231 breast, -22.4% (active); in the experiment with RXF 393 renal, -64.7% (active); in the experiment with SF-268 CNS, 19.1%; with SF-295 CNS, 74.8%; with SF-539 CNS, -38.8% (active). For the same molecule, the growth is 65.9% in the experiment with UACC-257 melanoma and 27% with M14 melanoma.
